The term AC50 denotes the midpoint of the concentration-response curve, whichever way the signal moves.

The values that follow come from PubChem BioAssay (EPA / NIEHS).

In assay [1] the target is bovine Estrogen Receptor (ER), ESR1 (gene 407238) (UniProt P49884). The assay can be described thus: NVS_NR_bER: NovaScreen (NVS) Nuclear Receptor Binding Assay for bovine Estrogen Receptor (ER) (AID 2283345).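 Further: actives lower the bound radioligand count which means they displace the ER ligand.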 The method in brief: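 Bovine uterine membranes; tritiated or iodinated radioligand; competitive displacement; 18 h; scintillation read; DMSO negative control; 25 uM duplicates, then concentration series for actives.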
Chain of bovine Estrogen Receptor (ER), ESR1 (gene 407238) (P49884 whole entry, looked up): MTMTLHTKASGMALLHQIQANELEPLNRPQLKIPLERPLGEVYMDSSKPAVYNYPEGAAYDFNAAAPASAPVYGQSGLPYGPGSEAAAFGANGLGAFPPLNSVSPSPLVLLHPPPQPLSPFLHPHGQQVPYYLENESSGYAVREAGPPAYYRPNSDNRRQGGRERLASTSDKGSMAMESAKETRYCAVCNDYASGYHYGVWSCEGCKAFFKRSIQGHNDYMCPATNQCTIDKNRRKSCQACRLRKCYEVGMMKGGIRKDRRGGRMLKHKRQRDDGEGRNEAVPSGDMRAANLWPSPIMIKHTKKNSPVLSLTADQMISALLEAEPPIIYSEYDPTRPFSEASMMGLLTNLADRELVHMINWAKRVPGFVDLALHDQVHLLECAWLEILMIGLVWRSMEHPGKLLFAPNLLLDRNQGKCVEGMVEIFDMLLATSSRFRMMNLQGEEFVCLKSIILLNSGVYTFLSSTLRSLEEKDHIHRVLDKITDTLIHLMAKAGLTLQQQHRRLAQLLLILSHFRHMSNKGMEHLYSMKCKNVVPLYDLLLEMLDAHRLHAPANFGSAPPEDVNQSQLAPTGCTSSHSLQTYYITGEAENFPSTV

In assay [2] the target is chimpanzee Androgen Receptor (AR), AR (gene 747460) (UniProt O97775). The assay can be described thus: NVS_NR_cAR: NovaScreen (NVS) Nuclear Receptor Binding Assay for chimpanzee Androgen Receptor (AR) (AID 2283346). The method in brief: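 Cell-free radioligand displacement using receptor protein extracted from Sf9/Sf21 cells; bound radioligand measured by scintillation counting 72 hours after chemical dosing. Loss of signal versus DMSO baseline indicates binding; primary screen single-concentration in duplicate at 25 uM, actives followed in concentration series.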
Chain of chimpanzee Androgen Receptor (AR), AR (gene 747460) (O97775 whole entry, looked up): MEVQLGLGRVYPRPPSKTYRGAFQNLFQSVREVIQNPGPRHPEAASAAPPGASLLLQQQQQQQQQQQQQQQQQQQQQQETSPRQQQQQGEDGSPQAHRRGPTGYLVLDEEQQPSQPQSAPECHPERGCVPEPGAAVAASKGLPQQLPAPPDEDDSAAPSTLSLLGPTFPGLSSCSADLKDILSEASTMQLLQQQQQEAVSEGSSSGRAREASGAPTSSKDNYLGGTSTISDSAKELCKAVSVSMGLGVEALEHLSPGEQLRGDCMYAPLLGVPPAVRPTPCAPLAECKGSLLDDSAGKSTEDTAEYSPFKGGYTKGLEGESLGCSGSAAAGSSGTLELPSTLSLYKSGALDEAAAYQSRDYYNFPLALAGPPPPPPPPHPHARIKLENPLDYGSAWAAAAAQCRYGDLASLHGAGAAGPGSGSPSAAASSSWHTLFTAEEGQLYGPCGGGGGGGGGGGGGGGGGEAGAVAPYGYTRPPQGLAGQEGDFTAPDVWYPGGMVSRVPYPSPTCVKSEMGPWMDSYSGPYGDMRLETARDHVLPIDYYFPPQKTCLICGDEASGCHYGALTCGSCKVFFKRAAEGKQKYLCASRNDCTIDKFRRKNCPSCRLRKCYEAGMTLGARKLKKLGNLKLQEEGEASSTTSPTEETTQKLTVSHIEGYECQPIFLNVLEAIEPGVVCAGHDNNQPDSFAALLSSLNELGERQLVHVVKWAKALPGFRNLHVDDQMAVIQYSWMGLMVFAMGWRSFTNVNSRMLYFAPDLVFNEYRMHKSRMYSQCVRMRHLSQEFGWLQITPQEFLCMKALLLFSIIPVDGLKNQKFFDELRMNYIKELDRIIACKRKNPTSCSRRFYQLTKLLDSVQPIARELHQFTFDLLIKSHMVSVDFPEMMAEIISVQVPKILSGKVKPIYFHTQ

Assay [3] has as its target rat Peripheral-type Benzodiazepine Receptor (PBR), Tspo (gene 24230) (UniProt P16257). Description: NVS_MP_rPBR: NovaScreen (NVS) Membrane Protein Assay for rat Peripheral-type Benzodiazepine Receptor (PBR) (AID 2283335). Put shortly: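 Radioligand displacement, rat kidney membrane prep, 1 h exposure, filter-based scintillation read; DMSO baseline, loss-of-signal scored. Primary screen at 25 uM in duplicate, actives followed up in concentration series.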

The target in assay [4] is Estrogen receptor (Homo sapiens) (UniProt P03372). Description: NVS_NR_hER: NovaScreen (NVS) Nuclear Receptor Binding Assay for human Estrogen Receptor (ER) (AID 2283348). Put shortly:
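Cell-free radioligand binding with protein extracted from MCF7 cells; scintillation counting 18 hours after dosing. Loss of signal versus DMSO baseline read as displacement; primary single-concentration screen at 25 uM in duplicate, actives retested in concentration series.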

Assay [5] has as its target rat Neonicotinoid receptor (NNR), Chrna7 (gene 25302) (UniProt Q05941). The assay can be described thus: NVS_LGIC_rNNR_BungSens: NovaScreen (NVS) Ligand-Gated Ion Channel Assay for rat Neonicotinoid receptor (NNR) (AID 2283315). Put shortly:
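Radioligand displacement binding on rat cortical membranes, 2.5 h incubation, filtration and scintillation counting. Loss of specific binding fitted relative to DMSO.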

The target of assay [6] is Sodium channel protein type 1 subunit alpha (Rattus norvegicus) (UniProt P04774). The assay can be described thus: NVS_IC_rNaCh_site2: NovaScreen (NVS) Ion Channel Assay for rat Sodium Channel, Site 2 (NaCh) (AID 2283322).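 Further: hit means loss of radioligand binding signal relative to DMSO so AC50 marks displacement.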 Put shortly: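 Membranes: rat forebrain. Format: competitive radioligand displacement, filter separation, scintillation readout, 1 h exposure. Primary screen in duplicate at 25 uM; actives retested in concentration series.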

Assay [7] deals with Estrogen receptor (Homo sapiens) (UniProt P03372). The assay can be described thus: OT_ER_ERaERa_1440: Odyssey Thera (OT) 24-hour HEK293T Protein-Complementation Assay for Estrogen Receptor-alpha/-alpha Homodimer (AID 2283349).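 Further: hits raise fluorescence above DMSO for agonists and antagonists alike.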 The method in brief:
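Readout is the rise in mean fluorescence from reporter fragment complementation when ERα LBD (aa 310-547) units dimerize in HEK293T cells. Measured 24 h after dosing and analysed as increase over DMSO control.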

Assay [8] concerns the target rat Gamma-Aminobutyric Acid Type A Receptor, Non-Selective (GABAR-NonSelective), Gabra1 (gene 29705) (UniProt P62813). Description: NVS_LGIC_rGABAR_NonSelective: NovaScreen (NVS) Ligand-Gated Ion Channel Assay for rat Gamma-Aminobutyric Acid Type A Receptor, Non-Selective (GABAR-NonSelective) (AID 2283326). Put shortly: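 Radioligand displacement on rat whole-brain extract, 1 h, filter scintillation readout; signal loss fitted versus DMSO. Primary screen in duplicate at 25 uM; hits (e.g. ≥30% inhibition) retested in concentration-response up to 50 uM.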

Assay [9] has as its target bovine Gamma-Aminobutyric Acid Type A Receptor Agonist (GABAR Agonist), GABRA1 (gene 780973) (UniProt P08219). The assay can be described thus: NVS_LGIC_bGABAR_Agonist: NovaScreen (NVS) Ligand-Gated Ion Channel Assay for bovine Gamma-Aminobutyric Acid Type A Receptor Agonist (GABAR Agonist) (AID 2283338). Put shortly: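 Radioligand binding to bovine cerebellar membranes in agonist format, read by filter-based scintillation counting after 1 h. Primary screen in duplicate at 25 uM, with actives followed in concentration series. Gain of signal versus DMSO.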

Assay [10] is described as follows: NVS_IC_rCaBTZCHL: NovaScreen (NVS) Ion Channel Assay for Calcium Channel, Type L, Benzothiazepine Site (CaBTZCHL) (AID 2283337). Put shortly:
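Competitive displacement of a site-specific radioligand from rat cortex membranes, measured as signal loss against DMSO baseline by filter radiodetection after 1.5 h. Single-point 25 uM primary screen.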

Results filed as inconclusive are left out. More than one record can exist for a structure, and the calls need not agree. Activity calls are given as the source filed them. How the source made its calls: active means hit-call score of the fitted dose curve at least 0.9, where 1 is the maximum; inconclusive means response in the unintended direction; inactive means score below 0.9.

Chain of Estrogen receptor (Homo sapiens) (P03372 whole entry, looked up, the tested form may be a part): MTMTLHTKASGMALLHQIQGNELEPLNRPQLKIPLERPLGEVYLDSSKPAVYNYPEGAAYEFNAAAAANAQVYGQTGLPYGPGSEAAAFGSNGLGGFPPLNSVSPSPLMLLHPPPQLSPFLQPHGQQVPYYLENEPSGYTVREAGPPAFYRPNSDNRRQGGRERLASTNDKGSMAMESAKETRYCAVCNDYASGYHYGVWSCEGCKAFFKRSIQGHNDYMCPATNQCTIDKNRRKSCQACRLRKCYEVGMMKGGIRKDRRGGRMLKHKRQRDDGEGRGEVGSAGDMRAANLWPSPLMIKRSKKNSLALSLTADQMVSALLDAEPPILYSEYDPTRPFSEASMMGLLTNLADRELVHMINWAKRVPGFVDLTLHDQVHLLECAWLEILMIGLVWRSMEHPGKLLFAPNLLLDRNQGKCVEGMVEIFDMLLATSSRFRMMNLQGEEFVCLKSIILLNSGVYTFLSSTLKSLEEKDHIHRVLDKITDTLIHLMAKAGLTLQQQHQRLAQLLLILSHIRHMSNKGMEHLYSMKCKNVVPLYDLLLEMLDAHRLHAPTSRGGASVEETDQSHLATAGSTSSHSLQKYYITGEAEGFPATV
Chain of rat Peripheral-type Benzodiazepine Receptor (PBR), Tspo (gene 24230) (P16257 whole entry, looked up): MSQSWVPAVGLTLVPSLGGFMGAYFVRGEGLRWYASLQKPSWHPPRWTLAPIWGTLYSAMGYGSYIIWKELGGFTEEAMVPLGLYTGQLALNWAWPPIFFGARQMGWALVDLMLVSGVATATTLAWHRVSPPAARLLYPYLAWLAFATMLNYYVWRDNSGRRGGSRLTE
Chain of rat Gamma-Aminobutyric Acid Type A Receptor, Non-Selective (GABAR-NonSelective), Gabra1 (gene 29705) (P62813 whole entry, looked up): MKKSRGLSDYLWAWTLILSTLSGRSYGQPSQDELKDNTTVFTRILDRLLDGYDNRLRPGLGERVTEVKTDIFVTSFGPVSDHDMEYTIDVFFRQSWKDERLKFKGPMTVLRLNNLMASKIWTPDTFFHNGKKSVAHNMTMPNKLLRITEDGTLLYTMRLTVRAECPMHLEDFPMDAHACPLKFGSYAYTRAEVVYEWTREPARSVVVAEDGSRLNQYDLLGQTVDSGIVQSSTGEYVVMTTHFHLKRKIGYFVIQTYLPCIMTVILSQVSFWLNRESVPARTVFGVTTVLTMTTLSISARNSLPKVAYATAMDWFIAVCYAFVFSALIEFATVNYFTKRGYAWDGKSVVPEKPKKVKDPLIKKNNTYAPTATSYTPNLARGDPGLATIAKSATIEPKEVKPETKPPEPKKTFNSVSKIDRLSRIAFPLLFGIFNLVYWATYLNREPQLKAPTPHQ
Chain of rat Neonicotinoid receptor (NNR), Chrna7 (gene 25302) (Q05941 whole entry, looked up): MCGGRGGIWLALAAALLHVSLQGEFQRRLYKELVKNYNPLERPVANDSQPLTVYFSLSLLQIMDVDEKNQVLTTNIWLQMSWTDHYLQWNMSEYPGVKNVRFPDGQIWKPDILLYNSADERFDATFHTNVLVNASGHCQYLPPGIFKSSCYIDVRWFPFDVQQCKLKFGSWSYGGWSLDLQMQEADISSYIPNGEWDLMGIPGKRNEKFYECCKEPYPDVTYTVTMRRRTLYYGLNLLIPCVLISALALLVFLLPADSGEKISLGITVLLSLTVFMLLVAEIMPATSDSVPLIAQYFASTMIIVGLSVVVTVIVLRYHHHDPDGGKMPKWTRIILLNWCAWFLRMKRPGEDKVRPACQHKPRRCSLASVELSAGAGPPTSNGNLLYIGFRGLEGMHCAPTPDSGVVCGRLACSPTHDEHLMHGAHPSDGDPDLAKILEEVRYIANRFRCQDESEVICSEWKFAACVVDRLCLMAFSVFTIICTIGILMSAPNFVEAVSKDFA
Chain of bovine Gamma-Aminobutyric Acid Type A Receptor Agonist (GABAR Agonist), GABRA1 (gene 780973) (P08219 whole entry, looked up): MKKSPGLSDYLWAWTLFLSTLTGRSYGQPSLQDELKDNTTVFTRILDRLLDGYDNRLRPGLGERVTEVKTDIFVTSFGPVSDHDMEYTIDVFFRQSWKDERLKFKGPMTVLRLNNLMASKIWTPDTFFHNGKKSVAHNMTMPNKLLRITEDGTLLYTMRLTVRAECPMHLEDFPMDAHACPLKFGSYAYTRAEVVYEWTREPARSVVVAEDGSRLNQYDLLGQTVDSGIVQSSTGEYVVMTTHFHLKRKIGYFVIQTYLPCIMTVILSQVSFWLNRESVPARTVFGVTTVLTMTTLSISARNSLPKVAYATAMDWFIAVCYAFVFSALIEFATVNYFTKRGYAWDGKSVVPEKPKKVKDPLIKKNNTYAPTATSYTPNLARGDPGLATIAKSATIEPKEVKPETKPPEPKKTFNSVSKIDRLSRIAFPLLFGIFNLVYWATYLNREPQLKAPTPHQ

As to `C=C[Si](OCCOC)(OCCOC)OCCOC`, the compound was called inactive in assay [1] and in assay [2].

Turning to `Oc1ccc(/C=C/c2cc(O)cc(O)c2)cc1`, the compound was called inactive in [3] and in assay [4]. The AC50 in assay [1] was 25 µM (active); in [4], 2.52 µM (active).

Turning to `CCCCC/C=C\C/C=C\CCCCCCCC(=O)O`, the values for the AC50 in assay [3], in [2] and in assay [4] were 5.8 µM (active), 25 µM (active) and 25 µM (active), respectively. Further, in assay [1], the compound was called inactive.

As to `CC(Cl)COP(=O)(OCC(C)Cl)OCC(C)Cl` (stereo not given), the AC50 in assay [3] was 13.4 µM (active).

Turning to `CCOC(=O)C1=NN(c2ccc(Cl)cc2Cl)C(C)(C(=O)OCC)C1` (stereo not given), the AC50 in assay [3] is 9.42 µM (active).

In the case of `COC(OC)(C(=O)c1ccccc1)c1ccccc1`, the AC50 in [3] and in [4] was 25 µM (active) each time. In addition, the outcome in assay [1] and in assay [4] was inactive.

As to `C=C(C)C(=O)OCC(O)COc1ccc(C(C)(C)c2ccc(OCC(O)COC(=O)C(=C)C)cc2)cc1` (stereo not given), the result in assay [1] was inactive.

Regarding `CC1=CP(=O)(c2ccccc2)CC1` (stereo not given), the result in assay [5] was inactive.

For the compound `CCC(C)C(=O)OC` (stereo not given), the compound was classed as inactive in assay [6].

As for `CCCCNC(=S)NCCCC`, the AC50 in [3] was 5.23 µM (active). Also, the result in [7] was inactive.

Consider `CCCCCCCOC(=O)c1ccc(O)cc1`, for which the outcome in assay [3] was inactive. The AC50 was 13.2 µM (active) in assay [1], 3.5 µM (active) in assay [4] and 12.3 µM (active) in assay [7].

For the compound `CCCCNS(=O)(=O)c1ccc(C)cc1`, the half-maximal activity concentration (AC50) in assay [3] is 1.72 µM (active).

Turning to `CC/C=C\C/C=C\C/C=C\CCCCCCCC(=O)OC`, the AC50 in [3] is 13.3 µM (active).

As for `Nc1ccc(C(=O)O)cc1`, the AC50 in [8] is 2.62 µM (active).

Consider `C1CNCCN1`, for which the values for the AC50 in assay [8] and in assay [9] were 3.59 µM (active) and 25 µM (active), respectively.

As to `O=c1c(O)c(-c2ccc(O)cc2O)oc2cc(O)cc(O)c12`, the call in [3], in assay [1] and in [7] was inactive. Further, the AC50 in assay [2] was 9.55 µM (active); in [4], 4.3 µM (active).

In the case of `C=CCCCCCCCCC=O`, in assay [1], the compound was called inactive.

Turning to `Nc1nc(N)nc(-c2ccccc2)n1`, the compound was called inactive in assay [6] and in [1].

`C=Cc1cccc(C)c1`: in assay [6], the call was inactive.

For `CCOC(=O)/C=C\C(=O)OCC`, the call in [1] was inactive. The AC50 in assay [2] was 5 µM (active).

For `CCOC(=O)C1=NOC(c2ccccc2)(c2ccccc2)C1`, the outcome in assay [3] and in assay [7] was inactive.

Take `CCCCCCCCC(CO)CCCCCC` (stereo not given): the result in assay [10] and in assay [7] was inactive.

For the compound `O=C(Oc1ccccc1)c1ccccc1C(=O)Oc1ccccc1`, the AC50 in assay [3] is 30.9 µM (active).

Take `CC(C)[N+](C)(CCOC(=O)C1c2ccccc2Oc2ccccc21)C(C)C`: the results for the AC50 in assay [5] and in assay [6] were 9.05 µM (active) and 10.1 µM (active), respectively.

As to `Cc1ccc([N+](=O)[O-])cc1N`, the AC50 in assay [8] is 13.8 µM (active); in assay [2], 20.8 µM (active). Also, the outcome in assay [7] was inactive.

`CCCCNS(=O)(=O)c1ccccc1`: the AC50 in [3] is 25 µM (active).

On to `O=C(O)c1cc(O)c2ccccc2c1O`, for which the AC50 in assay [3] was 13.6 µM (active); in assay [2], 35 µM (active). The compound was classed as inactive in assay [1] and in assay [7].

With `N#Cc1ccc(C(c2ccc(C#N)cc2)n2cncn2)cc1`, the half-maximal activity concentration (AC50) was 6.92 µM (active) in assay [3] and 7.43 µM (active) in assay [2]. In addition, in assay [4], the outcome was inactive.

As to `Nc1ccnc(=O)[nH]1`, the outcome in assay [10] was inactive.

Regarding `CCCCCCOC(=O)CCCCC(=O)OCCCCCC`, the result in [10] was inactive.

Turning to `O=C(OCc1ccccc1)c1ccc(O)cc1`, the AC50 in assay [3] was 3.77 µM (active); in assay [1], 1.18 µM (active); in assay [2], 25 µM (active); in assay [4], 0.212 µM (active).
